We go through 40 compounds from PubChem BioAssay (NCATS).

Records with an inconclusive call do not appear. A number with no mark means an inactive call. Calls of active or inactive are those of the source. Calls come from the whole dose curve; tested in HEK293 reporter line.
% is set by controls: 0 for no effect and ±100 for the full control effect; potency is the fitted concentration of half-maximal effect.

This test is described as follows: qHTS for Inhibitors of the Functional Ribonucleoprotein Complex (vRNP) of Lassa (LASV) Arenavirus: LASV Primary Screen - GLuc reporter signal (AID 1347082). Note: nearly all actives have a fitted effect of over 60% in size. Particulars: LASV minigenome vRNP, Gaussia luciferase reporter; series mostly up to 57.5 µM; activity change, negative = inhibition: at the top concentration.
In the case of `COc1ccc(C(=O)OC2CC3CC[C@H](C2)N3C(C)=O)cc1OC` (stereo not given in full), the “activity change, negative = inhibition” value is -0.235%.

Turning to `C=C1CC[C@H](O)C/C1=C/C=C1\CCC[C@]2(C)[C@@H]([C@H](C)CCC(O)C(C)(C)O)CC[C@@H]12` (stereo not given in full), the “activity change, negative = inhibition” value is -1.34%.

Take `CC(C)CN(C[C@H](O)[C@H](Cc1ccccc1)NC(=O)O[C@H]1CCOC1)S(=O)(=O)c1ccc(N)cc1`: the “activity change, negative = inhibition” value was -6.8%.

For `O=C1NC2C(=CC(O)C(O)C2O)c2cc3c(c(O)c21)OCO3` (stereo not given), the “activity change, negative = inhibition” value is -94%.

Regarding `CC(C)(O[C@@H]1O[C@H](CO)[C@@H](O)[C@H](O)[C@H]1O)[C@H]1Cc2cc3ccc(=O)oc3cc2O1`, the “activity change, negative = inhibition” value was 15.1%.

In the case of `COc1cc2oc(=O)ccc2cc1O`, the “activity change, negative = inhibition” value was 8.71%.

In the case of `CCN(CC)CCNC(=O)c1ccc(NS(C)(=O)=O)cc1`, the “activity change, negative = inhibition” value was -1.54%.

For the compound `O=c1c(O[C@@H]2OC([C@H](O)CO)[C@H](O)[C@H]2O)c(-c2ccc(O)c(O)c2)oc2cc(O)cc(O)c12` (stereo not given in full), the “activity change, negative = inhibition” value is -8.24%.

With `CCOC(=O)c1ccccc1`, the “activity change, negative = inhibition” value was -3% [at 115 µM].

`CCCC(=O)C(C)=O`: the “activity change, negative = inhibition” value was -7.13% [at 115 µM].

With `CO[C@H]1C[C@H](O[C@H]2[C@H](C)O[C@@H](O[C@@H]3/C(C)=C/C[C@@H]4C[C@@H](C[C@]5(C=C[C@H](C)[C@@H](C6CCCCC6)O5)O4)OC(=O)[C@@H]4C=C(C)[C@@H](O)[C@H]5OC/C(=C\C=C\[C@@H]3C)[C@]54O)C[C@@H]2OC)O[C@@H](C)[C@@H]1O`, the “activity change, negative = inhibition” value was 3.62%.

As for `CNCCO`, the “activity change, negative = inhibition” value is -6.54%.

With `CC(C)CCC[C@@H](C)[C@@H]1CC[C@H]2C3=CC=C4CC(O)CC[C@]4(C)[C@H]3CC[C@@]21C` (stereo not given in full), the “activity change, negative = inhibition” value was -5.05%.

On to `CCOC(=O)c1c(C)nc(C)c(C(=O)OCC)c1-c1ccccc1`, for which the “activity change, negative = inhibition” value is 1.16%.

Turning to `ON=Cc1ccnc2ccccc12`, the “activity change, negative = inhibition” value is 10.1%.

Take `C[C@@H]1CC[C@@]23COC(=O)C2=CCC[C@@H]3[C@@]1(C)CC/C(=C/CO)CO`: the “activity change, negative = inhibition” value was -6.53%.

With `C=C1CCC2[C@](C)(CO)C(O)CC[C@]2(C)C1CC=C1C(=O)OCC1O` (stereo not given in full), the “activity change, negative = inhibition” value is -8.56% [at 115 µM].

Take `COC(=O)CC(C)CCC=C(C)C` (stereo not given): the “activity change, negative = inhibition” value was 2.9% [at 115 µM].

Take `NC(=O)c1ncn([C@@H]2O[C@H](CO)[C@@H](O)[C@@H]2O)c1N`: the “activity change, negative = inhibition” value was -3.79%.

On to `COc1ccc([C@@H](OC)[C@@]2(Cc3ccc(O)cc3)N=C(N)N(C)C2=O)cc1`, for which the “activity change, negative = inhibition” value is -1.87%.

Turning to `CCCCCCOC(=O)CCC`, the “activity change, negative = inhibition” value was -8.1% [at 115 µM].

For `CCOC(=O)[C@H](CCc1ccccc1)N[C@@H](C)C(=O)N1[C@@H](C(=O)O)C[C@H]2CCC[C@@H]21`, the “activity change, negative = inhibition” value is 13.2%.

With `C[C@H]1CC[C@@H]2[C@@H](C)[C@H]3C(C[C@H]4C5CC[C@H]6C[C@@H](O)CC[C@]6(C)C5CC[C@]34C)N2C1` (stereo not given in full), the “activity change, negative = inhibition” value was 2.81%.

Regarding `COc1cc(C(=O)OC2CC3CCC2(C)C3(C)C)ccc1OC(C)=O` (stereo not given), the “activity change, negative = inhibition” value is 12.1%.

Consider `CC(=O)OCC1=C(C(=O)O)N2C(=O)[C@@H](NC(=O)Cc3ccccc3)[C@H]2SC1`, for which the “activity change, negative = inhibition” value is 7.75%.

For `Cn1cnc2c(ncn2[C@@H]2O[C@H](CO)[C@@H](O)[C@H]2O)c1=N`, the “activity change, negative = inhibition” value was 0.776%.

In the case of `COC(=O)Cc1ccccc1`, the “activity change, negative = inhibition” value was -10.7% [at 115 µM].

Turning to `O=C(CCc1ccc(O)cc1)c1c(O)cc(O)cc1O[C@@H]1O[C@H](CO)[C@H](O)[C@H](O)[C@H]1O`, the “activity change, negative = inhibition” value was -10.7%.

Turning to `COc1c(C)c2c(c(O)c1CC=C(C)CCC(=O)OCCN1CCOCC1)C(=O)OC2`, the Potency is 6.11 µM (active).

`COc1c(-c2ccc(O)cc2)oc2cc(O)cc(O)c2c1=O`: the “activity change, negative = inhibition” value is -25.2%.

For `CC(=O)O[C@H]1CC[C@@]2(C)[C@H](C1)C(=O)C[C@H]1[C@@H]3CC[C@@H]4[C@@H](CN5C[C@@H](C)CC[C@H]5[C@@]4(C)O)[C@@H]3C[C@@H]12`, the “activity change, negative = inhibition” value is 1.8%.

As to `COc1ccc(-c2coc3cc(O[C@@H]4O[C@H](CO)[C@@H](O)[C@H](O)[C@H]4O)c(OC)cc3c2=O)cc1`, the “activity change, negative = inhibition” value is 5.07%.

As for `Oc1cc(O)cc(-c2cc3ccc(O)cc3o2)c1`, the “activity change, negative = inhibition” value was -13.2%.

For the compound `C/C=C(\C)C(=O)O[C@H](c1cc2ccc(=O)oc2cc1OC)[C@@H](O)C(C)(C)O`, the “activity change, negative = inhibition” value is 3.16%.

As to `C/C(=C\CNc1ncnc2c1ncn2[C@@H]1O[C@H](CO)[C@@H](O)[C@H]1O)CO`, the “activity change, negative = inhibition” value was -11.8%.

As to `CCC1(CC)C(=O)NC(=O)N(c2ccccc2)C1=O`, the “activity change, negative = inhibition” value was 18.1%.

Consider `O=c1cc(-c2ccc(O)cc2)oc2cc(OC3OC(CO)C(O)C(O)C3O)c(C3OC(CO)C(O)C(O)C3O)c(O)c12` (stereo not given), for which the “activity change, negative = inhibition” value is 7.13% [at 24.7 µM].

`O=C(CCCO)CCCCCCCCC[C@H]1N[C@H](CO)[C@@H](O)[C@@H]1O`: the “activity change, negative = inhibition” value is -1.05%.

For the compound `C/C=C(/C)C(=O)O[C@@H]1[C@H](OC(=O)C=C(C)C)c2c(ccc3ccc(=O)oc23)OC1(C)C`, the “activity change, negative = inhibition” value is 4.83%.

With `OC(CC(O)c1ccccc1)c1ccccc1` (stereo not given), the “activity change, negative = inhibition” value was -0.462%.
